Some test systems named below: SK-MEL-2 melanoma; EKVX NSCLC; SN12C renal; UO-31 renal; TK-10 renal; ACHN renal; CAKI-1 renal; A498 renal; CCRF-CEM leukemia; MOLT-4 leukemia.
What all share (experiment): NCI-60 one-dose screen, 48 h (100 = growth as untreated, 0 = no growth, -100 = all killed)
What all share (settings): 10 µM unless noted

This note sets out measurements from PubChem BioAssay (NCI).

Molecules are shown by their SMILES. Compounds without any hit were thinned out: in the full panel of roughly 83,000, 20% have a hit.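 The test compound was applied at a single concentration to cells in 96-well plates for 48 hours, and percent growth was recorded.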 Unmarked numbers belong to inactive results. Calls of active or inactive are those of the source. How the source made its calls: active means growth percent below 10; inactive means the rest.

Regarding `O=C(c1ccccc1)c1ccc(O)c2ncccc12`, the growth in the assay with SK-MEL-2 melanoma was 43%; with EKVX NSCLC it was 51.1%; in the assay on SN12C renal, 31.6%; in the assay with UO-31 renal it was 7.3% (active); with TK-10 renal, 83.1%; with ACHN renal, 18.5%. The growth in the assay on CAKI-1 renal is 8.47% (active); in the assay on A498 renal, 53.1%; in the assay on CCRF-CEM leukemia, 29.5%; in the assay on MOLT-4 leukemia, 21.2%.

As to `O=C(/C=C/C(Cl)(Cl)Cl)Nc1ccc(Cl)cc1`, the growth with SK-MEL-2 melanoma is 84.6%; with EKVX NSCLC, 94.2%; with SN12C renal it was 101%; in the assay on UO-31 renal, -78% (active); with TK-10 renal, 129%; in the assay on ACHN renal it was 104%. The growth was 101% with CAKI-1 renal, 101% in the assay on A498 renal, 73.2% in the assay with CCRF-CEM leukemia and 84.2% in the assay with MOLT-4 leukemia.

For `Cc1nc([N+](=O)[O-])c(Sc2nncc(-c3ccccc3)n2)n1C`, the growth in the assay with SK-MEL-2 melanoma is 95.4%; with EKVX NSCLC, 79.7%; with SN12C renal, 86.8%; in the assay with UO-31 renal it was 60.3%; with TK-10 renal, 74.4%; in the assay on ACHN renal it was 62.6%. Moreover, the growth was -3.06% (active) with CAKI-1 renal, 107% with A498 renal, 45.1% with CCRF-CEM leukemia and 65.7% in the assay on MOLT-4 leukemia.

Turning to `O=C1C=Cc2ccccc2/C1=C/c1nc(-c2ccccc2)oc1O`, the growth with SK-MEL-2 melanoma is 99.1%; with EKVX NSCLC it was 78.7%; with SN12C renal, 94.8%; with UO-31 renal, 65.5%; with TK-10 renal, 136%; in the assay on ACHN renal it was 81.9%. Besides, the growth in the assay on CAKI-1 renal is 86.8%; in the assay on A498 renal, 113%; in the assay on CCRF-CEM leukemia, 110%; in the assay on MOLT-4 leukemia, 96.5%.

On to `CCN1CCCC(Nc2cc(C)nc(/N=C(/N)Nc3ccc(Cl)c(Cl)c3)n2)C1` (stereo not given), for which the growth in the assay on SK-MEL-2 melanoma was -72.7% (active); in the assay on EKVX NSCLC, 31.4%; in the assay on SN12C renal, 1.64% (active); in the assay with UO-31 renal it was -81.4% (active); in the assay with TK-10 renal it was -88.6% (active); in the assay on ACHN renal it was -25.1% (active). For the same compound, the growth is -40.6% (active) in the assay on CAKI-1 renal, -49.1% (active) in the assay on A498 renal, -16.4% (active) in the assay on CCRF-CEM leukemia and -35.4% (active) in the assay with MOLT-4 leukemia.

With `OC(c1cc(-c2ccc(Cl)cc2)nc2c(Cl)cccc12)C1CCCCN1` (stereo not given), the growth in the assay with SK-MEL-2 melanoma is -91% (active); with EKVX NSCLC it was -32.9% (active); in the assay with SN12C renal, -70.3% (active); with UO-31 renal, -74.5% (active); with TK-10 renal it was -75.9% (active); in the assay with ACHN renal, -65.3% (active). The growth in the assay with CAKI-1 renal is -72.5% (active); in the assay with A498 renal, 9.48% (active); with CCRF-CEM leukemia, -59.1% (active); in the assay with MOLT-4 leukemia, -57.5% (active).

Take `CCN(CC)CCNc1ccc([N+](=O)[O-])c2sc3ccccc3c(=O)c12`: the growth in the assay with SK-MEL-2 melanoma was 21.6%; in the assay with EKVX NSCLC, 23.1%; in the assay on SN12C renal, 28.5%; with UO-31 renal, -10% (active); in the assay on TK-10 renal, 63.7%; in the assay on ACHN renal, 6.41% (active). Besides, the growth in the assay on CAKI-1 renal was -0.017% (active); in the assay with A498 renal, 43.7%; with CCRF-CEM leukemia, 38%; in the assay with MOLT-4 leukemia, 12.1%.

In the case of `NC(CS/C(Cl)=C/Cl)C(=O)O` (stereo not given), the growth in the assay with SK-MEL-2 melanoma is 53.7%; in the assay with EKVX NSCLC it was 81.4%; in the assay on SN12C renal, 87%; with UO-31 renal, 82.6%; in the assay with TK-10 renal it was 117%; with ACHN renal, 95.2%. For the same compound, the growth in the assay with CAKI-1 renal was 89.6%; with A498 renal, -60% (active); with CCRF-CEM leukemia, 66.5%; in the assay with MOLT-4 leukemia it was 97.1%.

For `CC(/C=N/NC(N)=S)Cc1ccc(C(C)C)cc1` (stereo not given), the growth in the assay with SK-MEL-2 melanoma was 54.4%; with EKVX NSCLC it was 80.5%; in the assay on SN12C renal, 69.8%; in the assay on UO-31 renal, 45%; in the assay with TK-10 renal, 99.6%; in the assay on ACHN renal, 103%. Also, the growth with CAKI-1 renal was 58.7%; in the assay on A498 renal, 51%; with CCRF-CEM leukemia, 65.9%; in the assay on MOLT-4 leukemia, 67.7%.

For the compound `CC1(C)OC2C(COC(c3ccccc3)(c3ccccc3)c3ccccc3)OC(c3c[nH]c4c(N)ncnc34)C2O1` (stereo not given), the growth in the assay with SK-MEL-2 melanoma was 69.8%; in the assay on EKVX NSCLC, 55.3%; in the assay on SN12C renal, 50.1%; with UO-31 renal, 58.3%; with TK-10 renal it was 84.2%; in the assay on ACHN renal it was 52.2%. In addition, the growth with CAKI-1 renal was 56.6%; in the assay with A498 renal it was 74.7%; in the assay with CCRF-CEM leukemia it was 36.3%; in the assay with MOLT-4 leukemia, -7.93% (active).

Take `COc1ccc(/C=C2/C(=O)ON=C2C)cc1`: the growth in the assay on SK-MEL-2 melanoma was 96%; with EKVX NSCLC, 109%; in the assay with SN12C renal, 95.6%; in the assay on UO-31 renal it was 99%; in the assay on TK-10 renal, 96.5%; in the assay on ACHN renal it was 118%. Moreover, the growth is 102% in the assay on CAKI-1 renal, 100% in the assay with A498 renal, 105% in the assay with CCRF-CEM leukemia and 107% with MOLT-4 leukemia.

Take `Oc1ccc(Cl)cc1C(c1cc(Cl)ccc1O)C(Cl)(Cl)Cl`: the growth in the assay with SK-MEL-2 melanoma was 49.2%; with EKVX NSCLC, 13.7%; with SN12C renal it was -4.47% (active); with UO-31 renal it was 40.8%; in the assay with TK-10 renal it was 77.5%; in the assay with ACHN renal it was -7.96% (active). Also, the growth in the assay with CAKI-1 renal is 36.8%; with A498 renal, 23.4%; in the assay on CCRF-CEM leukemia it was 19.1%; in the assay with MOLT-4 leukemia it was 2.12% (active).

Take `NC(=S)Nc1ccc2c(c1)Cc1ccccc1-2`: the growth with SK-MEL-2 melanoma was 89.6%; with EKVX NSCLC, 67.1%; in the assay on SN12C renal, 89.4%; with UO-31 renal, 55.2%; in the assay with TK-10 renal, 121%; in the assay on ACHN renal, 91.7%. Further, the growth in the assay with CAKI-1 renal was 92.1%; in the assay with A498 renal, 110%; with CCRF-CEM leukemia, 70.5%; in the assay with MOLT-4 leukemia it was 88.7%.

Take `CCOC(=O)C1(C)CCCC1N` (stereo not given): the growth in the assay on SK-MEL-2 melanoma was 113%; in the assay on EKVX NSCLC, 108%; in the assay on SN12C renal it was 101%; in the assay on UO-31 renal it was 83.7%; in the assay on TK-10 renal, 98.7%; in the assay on ACHN renal, 106%. The growth with CAKI-1 renal was 87.6%; in the assay with A498 renal, 106%; in the assay with CCRF-CEM leukemia, 103%; with MOLT-4 leukemia, 103%.
